This is a sample that favours compounds with a hit; in the whole collection about 8% have one here.
Marburg entry: inhibitors of Marburg virus binding or entry into cells. Marburg virus pseudotype entry/binding inhibition, cell-based. Potency, µM (top dose mostly 49.2 µM), hits mostly inhibitors. 18,000 tested, 6.5% active. AID 720532
LASV entry inh: Lassa virus entry inhibition. Lassa virus pseudotyped entry inhibition, cell-based qHTS. Potency, µM (doses to about 49.2 µM), usual class: inhibitors. 18,000 tested, 4.1% active
A number is an active result; – = inactive; ? = inconclusive; · = no result given; + = active, no number; ! = a repeat was not active; [ ] = dose if it differs, or a comment. Calls come from the whole dose curve; tested in HEK293 cells.

SMILES	Marburg entry	LASV entry inh
COC(=O)CC1=CO[C@@H](O)[C@@H]2C(CO)=CC[C@@H]12	–[8.59 µM]	–[8.59 µM]
FC(F)(F)c1cccc(N2CCNCC2)c1	28.2µM	28.2µM
CC(C)=CCN1C(=O)C2(CC(C)=C[C@@H](C)O2)c2c(Br)cccc21 (some centres not stated)	–[8.59 µM]	–[8.59 µM]
CN(C)CCC(c1ccccc1)c1ccccn1 (configuration not stated)	?	–
O=C(c1cccs1)N1C[C@H](n2cc(C3CC3)nn2)[C@H](O)C[C@@H]1c1ccc(Cl)cc1	–	–
O=C(c1ccc(F)cc1)C1CCN(CCn2c(=O)[nH]c3ccccc3c2=O)CC1	?	–
COc1ccc(CN2CCOc3ccc(CN4CCN(CCO)CC4)cc3C2)c2ccccc12	11.2µM	?
COc1ccc(CNc2nc(-c3ccoc3)nc3ccccc23)c(OC)c1	–	–
Cc1ccc2c(c1)C1(CCN(CCc3nc(-c4ccccc4)oc3C)CC1)OC(=O)N2	?	13µM
Cc1ccc(S(=O)(=O)N2CCCN(S(=O)(=O)c3ccccc3Br)CC2)cc1	–	·
CC[C@@H]1CN2CCc3cc(OC)c(OC)cc3[C@H]2C[C@@H]1C[C@@H]1NCCc2cc(O)c(OC)cc21	?	0.35µM
COc1cccc([C@@H]2Oc3ccc(OC)cc3C(=O)[C@@H]2O)c1	–[8.59 µM]	–[8.59 µM]
OC(CN1CCN(c2cccc(Cl)c2)CC1)C(c1ccccc1)c1ccccc1 (configuration not stated)	35.5µM	28.2µM
COc1cc(C(CCN2CCOCC2)c2c(OC)cc(OC)c3ccc(=O)oc23)cc(OC)c1OC (configuration not stated)	–	–
COc1cccc2c1C(=O)c1c(O)c3c(c(O)c1C2=O)C[C@@](O)(C(=O)CO)C[C@@H]3O[C@H]1C[C@H](N)[C@H](O)[C@H](C)O1	0.28µM!	20µM!
CCCC[C@@H]1CN2[C@@H](CC[C@H](C)[C@@H]2c2ccc(Br)cc2)C(=O)O1	–[8.59 µM]	–[8.59 µM]
C[C@@H]1[C@H]2CC[C@@H]3[C@@H]4CC=C5C[C@@H](N(C)C)CC[C@]5(C)[C@@H]4CC[C@@]32CN1C	5.6µM	–
Cc1ccc(C)c(CN2CCc3nnc(CNC(=O)c4cc(C)oc4C)n3CC2)c1	+	–
CNCC[C@@H](Oc1ccccc1C)c1ccccc1	28.2µM!	–
CO/C1=C\C(C)=C\[C@@H](C)[C@@H](O)[C@@H](C)C/C(C)=C/C=C\[C@H](OC)C([C@@H](C)[C@@H](O)[C@H](C)[C@@]2(O)C[C@@H](O)[C@H](C)C(C(C)C)O2)OC1=O (some centres not stated)	0.0146µM	0.0231µM
COC(=O)CC=C1c2ccc(OC)cc2[C@@H](OC)[C@@H]1C	–[8.59 µM]	·
COC(=O)C1=C(C)NC(C)=C(C(=O)OCCN(C)Cc2ccccc2)[C@H]1c1cccc([N+](=O)[O-])c1	?	–
Fc1ccc(-c2nn3ncccc3c2-c2ccnc(Nc3ccc4c(c3)OCCO4)n2)cc1	0.888µM	?
CC1=C[C@@H](C)O[C@@]2(C1)C(=O)Nc1cccc(Br)c12	–[8.59 µM]	–[8.59 µM]
Cc1cc2c(C(C)C)c(O)c(O)c(C=O)c2c(O)c1-c1c(C)cc2c(C(C)C)c(O)c(O)c(C=O)c2c1O	20µM	11.2µM
SMILES	Marburg entry	LASV entry inh
CC(C)n1cnc2c(NCc3ccccc3)nc(NCCO)nc21	–	–
Cc1cc2c(c(=O)o1)[C@H]1O[C@](c3ccsc3)(Cc3ccccc31)O2	–[8.59 µM]	–[8.59 µM]
COC(=O)C1=C(C(=O)OC)[C@@H]2N(Cc3ccccc3)c3ccccc3[C@@]23C[C@@H](C(=O)OC)N(C(=O)Nc2ccccc2F)C3=N1	–[8.59 µM]	–[8.59 µM]
CC(C)C[C@H]1C(=O)N2CCC[C@@H]2[C@]2(O)O[C@](NC(=O)[C@H]3C=C4c5cccc6[nH]c(Br)c(c56)C[C@H]4N(C)C3)(C(C)C)C(=O)N12	–	–
O[C@@](CCN1CCCCC1)(c1ccccc1)[C@@H]1C[C@H]2C=C[C@@H]1C2	?	–
CCC(Sc1ccccc1)C(=O)OC1CC2CCC(C1)N2C (configuration not stated)	8.9µM	–
CC12C=C(C=CCCc3ccco3)C(C)(C1)C(CCc1ccco1)CC2=O (configuration not stated)	–[8.59 µM]	–[8.59 µM]
CN1CCN(CCCNc2nc3ccc(Oc4ccc(NC(=O)Nc5cc(C(F)(F)F)ccc5F)cc4)cc3[nH]2)CC1	?	–
Cc1ccccc1CN1CCSCCS1(=O)=O	?	–
COCCC(=O)NCC1Cc2cc(Cl)cc(-c3ccc4[nH]ccc4c3)c2O1 (configuration not stated)	7.1µM	7.1µM
COc1cccc([C@H]2NC(=O)C[C@@H]3C[C@@H](C)[C@@H](c4cccc(OC)c4)N3C(=O)C=CC[C@@H]2C)c1	–[8.59 µM]	–[8.59 µM]
C=CCOC(=O)N[C@H](C(C(=O)OC)=C(C)NCc1ccccc1)c1cccc(F)c1	?	–[8.59 µM]
CC1=CC[C@@H](COc2ccccc2)O[C@@]2(C1)C(=O)Nc1cccc(Br)c12	–[8.59 µM]	–[8.59 µM]
COc1ccc(O[C@H]2C=C[C@@H](c3ccccc3)O[C@H]2CON=C2[C@H]3CCn4c(=O)n(-c5ccccc5)c(=O)n4[C@@H]3[C@H](O)[C@@H]3O[C@H]23)cc1	–[8.59 µM]	–[8.59 µM]
CCOC(=O)CN1C(=O)[C@]2(OC[C@@H]3Cc4ccccc4[C@H]3C=C2C)c2ccccc21	–[8.59 µM]	–[8.59 µM]
COC(=O)N[C@H](CC(C)=O)c1cccs1	–[8.59 µM]	–[8.59 µM]
COC(=O)[C@H](C)N1CC=CCOc2c(Cl)cc(Cl)cc2[S+]1(=O)[O-]	–	–
C=CCN=C1NC(c2cccc(C(F)(F)F)c2)C(C(=O)OC)=C(C)N1CC (configuration not stated)	–[8.59 µM]	–[8.59 µM]
COC(=O)C1=C(C)NC(C)=C(C(=O)OCCNCc2ccccc2)C1c1cccc([N+](=O)[O-])c1 (configuration not stated)	11µM	?
CN1CCN(CCCN2c3ccccc3Sc3ccc(Cl)cc32)CC1	10µM	20µM!
COC(=O)[C@H]1Cc2c([nH]c3ccccc23)CN1C(=O)COc1ccc2c(C)cc(=O)oc2c1	–	–
CCOC(=O)OC[C@H]1O[C@H](c2ccc(C(C)=O)cc2)C=C[C@H]1Oc1ccc(-c2ccccc2)cc1	–[8.59 µM]	·
CC(C)CC1C(=O)N2CCCC2C2(O)O[C@@](NC(=O)C3C=C4c5cccc6[nH]c(Br)c(c56)CC4N(C)C3)(C(C)C)C(=O)N12 (some centres not stated)	10µM	?
COc1cccc(-c2cc3c(c(OC)c2)OCCN(Cc2ccccc2O)C3)n1	–	5.62µM
Cc1ccc2c(c1)Cc1c(C(=O)NC3CCCCC3)nn(-c3ccc(Cl)cc3Cl)c1-2	?	–
SMILES	Marburg entry	LASV entry inh
O=C1C2=C(C(=O)c3ccccc31)[C@H]1O[C@](CCCCN3C(=O)c4ccccc4C3=O)(Cc3ccccc31)O2	–[8.59 µM]	–[8.59 µM]
CN(C)Cc1ccccc1-c1ccc2ncnc(NCc3cccs3)c2c1	8.9µM	–
O=S(=O)(c1cccc2c(I)cccc12)N1CCCNCC1	11µM	?
C=C(C)C(=O)C=CCCCC=CC(=O)OCC	–[8.59 µM]	–[8.59 µM]
Cc1ccc(S(=O)(=O)/C=C\C#N)cc1	10µM	16µM
COc1cc2c(c(OC)c1OC)C(c1ccccc1)(c1ccccc1)CC2NC(=O)C(F)(F)F (configuration not stated)	–[8.59 µM]	–[8.59 µM]
C[C@@](N)(C(=O)O)c1ccc(S(=O)(=O)O)cc1	–	–
Nc1nc(=S)c2[nH]cnc2[nH]1	3.16µM	2.82µM
O=[N+]([O-])c1ccc(-c2nc(-c3ccc(F)cc3)c(-c3ccncc3)[nH]2)cc1	11µM	–
C=CCOP1(=O)O[C@H](CC=C)C[C@H](CC=C)O1 (some centres not stated)	?	–
CC[C@@]1([C@@H]2O[C@@H]([C@H]3O[C@@](O)(CO)[C@H](C)C[C@@H]3C)C[C@@H]2C)CC[C@@H]([C@]2(C)CCC3(C[C@H](O)[C@@H](C)[C@@H]([C@@H](C)[C@@H](OC)[C@H](C)C(=O)O)O3)O2)O1 (some centres not stated)	0.32µM	0.56µM
C=C[C@@H]1C[C@H](C=C)OP(=O)(OCC(=C)C)O1 (some centres not stated)	–	–
